# Compound activity (PubChem BioAssay)
# Sampled rows, rich in hits. Any-hit rate of the full collection: about 1.6%.
# KCNQ2 pot = enhances the rat KCNQ2 potassium channel; AID 2239; CHO-K1 KCNQ2, FluxOR thallium flux fluorescence; active compounds read high; O88943; hit rate 0.54% among 310,000; B-score at 10 µM;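 active = fluorescence ratio B-score at least 3 SD of library B-scores, with initial fluorescence B-score within 3 of them, cut at about 5.3 in these data; same plate scores as AID 2156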;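 also: B-score of peak minus minimum over baseline fluorescence ratio after K+ and Tl+ stimulus; positive B-score means potentiation of KCNQ2 with more thallium influx and brighter signal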
# KCNQ2 block = blocks the rat KCNQ2 potassium channel; CHO-K1 KCNQ2, FluxOR thallium flux, 20 min; active compounds read low; hit rate 1.1% among 310,000; O88943; B-score at 10 µM;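 active = fluorescence ratio B-score at most minus 3 library SDs, with starting brightness B-score within 2 library SDs, cut at about -5.5 in these data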
# Kir21 conf inh = confirmation of mouse Kir2.1 potassium channel inhibitors. shares compounds with KCNQ2 pot. Kir2.1-expressing cells, FluxOR thallium flux fluorescence; active compounds read low. Tl flux remaining, % of negative control (active compounds read low), % at 10 µM. hit rate 41% among 2,300;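 active = Primary-screen hit whose thallium flux fell at least 3 control SD below untreated wells in both duplicates, with normal baseline fluorescence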
# Target sequence (P35561 whole entry, looked up): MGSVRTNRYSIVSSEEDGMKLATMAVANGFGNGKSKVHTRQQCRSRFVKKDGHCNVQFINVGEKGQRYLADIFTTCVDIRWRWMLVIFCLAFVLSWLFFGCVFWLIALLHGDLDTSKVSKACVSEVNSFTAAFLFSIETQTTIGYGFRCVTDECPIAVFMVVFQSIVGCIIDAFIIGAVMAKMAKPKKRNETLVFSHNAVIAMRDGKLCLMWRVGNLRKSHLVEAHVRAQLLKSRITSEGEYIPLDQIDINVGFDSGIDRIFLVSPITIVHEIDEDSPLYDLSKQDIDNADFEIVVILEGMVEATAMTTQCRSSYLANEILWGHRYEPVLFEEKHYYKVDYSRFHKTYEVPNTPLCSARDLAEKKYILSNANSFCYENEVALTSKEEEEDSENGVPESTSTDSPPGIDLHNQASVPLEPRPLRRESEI
# HEK293 Tl flux = alters thallium flux in parental HEK293 cells, Kir2.1 counter-screen | shares compounds with KCNQ2 pot | hit rate 19% among 2,300 | FluxOR signal as % of negative control (100 = no effect), % at 10 µM | FluxOR thallium flux fluorescence; 0% = unstimulated blank wells | AID 2105;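 active = dye signal at least 3 control SD above or below untreated wells in both duplicates, raw fluorescence within 3, either direction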;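 also: percent is based on the flux ratio of peak minus minimum fluorescence over baseline F0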
# CHO-K1 ctr = counter-screen for KCNQ2 potentiators: effect in parental CHO-K1 cells. shares compounds with KCNQ2 pot. FluxOR thallium flux fluorescence; zero = vehicle mean+3SD, 100% = vehicle-minus-blank window. activity increase over 3SD of controls, % at 10 µM. hit rate 43% among 1,200;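 active = signal rise of at least 3 SD above the untreated control mean, in both duplicate wells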;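 also: counter screen of KCNQ2 potentiator hits so any rise reflects channel-independent effects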
# KCNQ1 pot spec = human KCNQ1 counter-target activity of KCNQ2 potentiators; shares compounds with KCNQ2 pot; CHO KCNQ1 stable, FluxOR thallium flux fluorescence; beyond 3SD, as % of vehicle-control signal; activation over 3SD threshold, % at 10 µM; hit rate 28% among 1,200;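 active = fluorescence ratio rise of at least 3 SD of vehicle wells above their mean, in both replicate wells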
# KCNQ2 pot conf = confirmation of rat KCNQ2 potassium channel potentiators; hit rate 68% among 1,200; shares compounds with KCNQ2 pot; CHO-KCNQ2 cells, FluxOR thallium flux fluorescence; potentiation, less the hit threshold, % at 10 µM;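 active = fluorescence ratio rising 3 SD or more over the vehicle control mean in both replicates, plus primary screen hit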;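 also: peak minus minimum thallium fluorescence divided by baseline after K/Tl stimulus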
# Kir21 spec = tests whether KCNQ2 potentiators also affect mouse Kir2.1; activity over 3SD threshold, % at 10 µM; shares compounds with KCNQ2 pot; HEK293 Kir2.1, FluxOR thallium flux fluorescence; hit rate 2% among 1,200;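 active = fluorescence ratio rise of at least 3 SD above the vehicle-control mean, seen in both replicates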
# KCNQ2 W236L MoA = KCNQ2 potentiators acting on retigabine-insensitive rat KCNQ2 W236L mutant; hit rate 10% among 940; current increase over 3SD of negative controls (%), active compounds read high, % at 25 µM; CHO KCNQ2-W236L, automated patch clamp current; shares compounds with KCNQ2 pot; AID 2558;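 active = current increase at least 3 SD of the untreated controls above them in both duplicate recordings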
# A number is an active result; - = inactive; . = not tested or not shown.
SMILES,KCNQ2 pot,KCNQ2 block,Kir21 conf inh,HEK293 Tl flux,others
CN(Cc1ccccc1)C(=O)COc1ccc(Br)cc1Cl,.,-,.,.,
Cn1c(-c2ccc(F)cc2)cnc1NCc1ccc(F)cc1,.,-,38%,-,
Cc1ccc(C(=O)Nc2c(N)nc(SCC(=O)NCC3CCCO3)[nH]c2=O)cc1 (centres undefined),-,-,.,.,
COc1ccc(CC(=O)NNC(=O)COc2ccc(Br)cc2C)cc1OC,.,-,.,.,
CCc1ccc(S(=O)(=O)/N=C2\C=C(Nc3cccc(C(=O)O)c3)C(=O)c3ccccc32)cc1,-,-,.,.,
O=C(/C=C/c1ccco1)NC(=S)Nc1ccccc1N1CCCC1,.,-,.,.,
CN(C)CCNC(C(=O)Nc1cc(Cl)cc(Cl)c1)c1ccccc1 (centres undefined),.,-,.,.,
c1ccc(COc2ccccc2CNC23CC4CC(CC(C4)C2)C3)cc1,.,-,42%,-,
COc1ccc(-c2cc(-c3cc(C)ccc3O)[nH]n2)cc1,-,-,.,.,
CC(=O)SCC(=O)N=c1sc2cc(F)ccc2n1C,5.9,-,-,-,CHO-K1 ctr=-;KCNQ1 pot spec=-;KCNQ2 pot conf=5.6;Kir21 spec=-;KCNQ2 W236L MoA=-
CCCOc1ccc(C(=O)NC2CCSc3ccccc32)cc1 (centres undefined),.,-,.,.,
CSc1ncccc1C(=O)N1CCN(S(=O)(=O)c2ccc(C)cc2)CC1,-,-,.,.,
CCOCCCNC(=O)Cn1nc(Cc2ccncc2)c2ccccc2c1=O,.,-,.,.,
CN(C)CCNC(=O)c1cc2c(s1)-c1ccc(Cl)cc1SC2,-,-7.6,-,-,
COc1ccc(OC)c(NC(=O)C(=O)NNC(=O)COc2ccc(Br)cc2C)c1,17,-,-,350%,CHO-K1 ctr=-;KCNQ1 pot spec=12;KCNQ2 pot conf=68;Kir21 spec=-;KCNQ2 W236L MoA=-
CCCCCCSc1ccc([C@H]2N[C@@](Cc3ccccc3)(C(=O)OC)[C@H]3C(=O)N(C)C(=O)[C@@H]23)cc1OC,.,-,.,.,
Oc1ccc(COCc2ccccc2)c2cccnc12,5.9,-,-,-,CHO-K1 ctr=15;KCNQ1 pot spec=-;KCNQ2 pot conf=1.0;Kir21 spec=-;KCNQ2 W236L MoA=-
COc1ccc(-c2cc(C(=O)N/N=C/c3cccnc3)c3cc(C)cc(C)c3n2)cc1,.,-,.,.,
COc1cccc(C(=O)NCCS(=O)(=O)N2CCN(C(=O)c3ccco3)CC2)c1,-,-,.,.,
O=C(CSc1cccc(C(F)(F)F)c1)Nc1cc(S(=O)(=O)N2CCCC2)ccc1Cl,.,-,.,.,
COc1ccc(CCNC(=O)C2CCC(C(C)(C)C)CC2)cc1OC (centres undefined),.,-,48%,-,
O=C1CSC(c2ccccc2F)N1CCN1CCCCC1 (centres undefined),-,-,.,.,
O=C(Nc1cc2cc([N+](=O)[O-])ccc2oc1=O)c1cccs1,.,-,.,.,
CC(=O)Nc1nc(SCC(=O)NCc2ccc(F)cc2)[nH]c(=O)c1NC(=O)c1cccs1,-,-,.,.,
Cn1ncc(C#N)c1/N=C/N1CCCC1,-,-,.,.,
SMILES,KCNQ2 pot,KCNQ2 block,Kir21 conf inh,HEK293 Tl flux,others
Cc1nn(-c2ccccc2)c(Cl)c1/C=N/NC(=O)OC(C)(C)C,.,-,.,.,
CCOc1ccc(OCCC(=O)N2CCN(S(=O)(=O)c3cccc(F)c3)CC2)cc1,-,-,.,.,
Cc1cccc2[nH]c(SCC(=O)N3CCOCC3)nc12,.,-,.,.,
OCCNCc1c(OCc2ccc(Cl)cc2)ccc2ccccc12,-,-,37.0%,-,
Cc1ccc(C(=O)CC(=O)c2cc(Cl)ccc2O)cc1,6,-,-,-,CHO-K1 ctr=-;KCNQ1 pot spec=-;KCNQ2 pot conf=27;Kir21 spec=-;KCNQ2 W236L MoA=-
Cc1sc2nc(C(C)C)nc(SCC(=O)N3CCOCC3)c2c1C,12,-,-,-,CHO-K1 ctr=5.3;KCNQ1 pot spec=-;KCNQ2 pot conf=34;Kir21 spec=-;KCNQ2 W236L MoA=-
CCOC(=O)Cn1nc(-c2ccccc2)nc1-c1ccccc1,.,-,.,.,
COc1cccc(CC(CC(=O)O)C(=O)Nc2cc(C)ccc2C)c1 (centres undefined),.,-,.,.,
N#CC1=C(SCc2ccccc2)NC(=O)CC1c1ccco1 (centres undefined),.,-,41%,-,
COc1cccc(C(=O)NNC(=O)C(=O)Nc2cccc3ccccc23)c1,12.8,-,-,-,CHO-K1 ctr=-;KCNQ1 pot spec=8.8;KCNQ2 pot conf=-;Kir21 spec=-
COc1cccc(CNc2cc(C)ccn2)c1O,-,-,.,.,
COc1cc(C)c(S(=O)(=O)NOCc2ccc([N+](=O)[O-])cc2)c(C)c1C,-,-,.,.,
COc1cccc(C(=O)N/N=c2\sc3ccccc3n2C)c1,-,-,.,.,
COc1ccc(C(=O)NNC(=O)C(=O)Nc2ccc(C)c(Cl)c2)cc1,-,-,.,.,
COC(=O)C1=C(N)OC2=C(C(=O)CC(C)(C)C2)C1c1cc2c(cc1Cl)OCO2 (centres undefined),.,-,.,.,
CCOc1ccc(NC(=O)C2CC3CCC2C3)cc1 (centres undefined),-,-,.,.,
CC1c2ccsc2CCN1S(=O)(=O)c1cccs1 (centres undefined),.,-,57%,-,
CN(C)CCCOc1ccc(C(C)(C)c2ccccc2)cc1,.,-,36%,-,
CC(C)=CCc1c(O)cc(O)c2c1OC(c1ccc(O)cc1)CC2=O (centres undefined),-,-7.8,62%,-,
NC(=O)c1sc2nc(N3CCCCC3)c3c(c2c1N)CCCC3,6.7,-,-,-,CHO-K1 ctr=10;KCNQ1 pot spec=-;KCNQ2 pot conf=-;Kir21 spec=-;KCNQ2 W236L MoA=-
CCOc1ccc(N2CC(C(=O)Nc3ccccc3C(=O)N3CCOCC3)CC2=O)cc1 (centres undefined),.,-,.,.,
Cc1cc(=O)oc2cc(NC(=O)c3ccccc3OC(F)F)ccc12,-,-,.,.,
COC(=O)C1=CN(Cc2ccc(OC)cc2)C=C(C(=O)OC)C1c1ccsc1,.,-,.,.,
COCCN=C1N[C@@H](c2ccc(Br)cc2)C(C(=O)OC)=C(C)N1Cc1ccccc1,.,-,32.0%,74.0%,
COc1cc(CNCCN2CCOCC2)ccc1OCc1ccc(Cl)cc1Cl,.,-,.,.,
SMILES,KCNQ2 pot,KCNQ2 block,Kir21 conf inh,HEK293 Tl flux,others
Cc1[nH]c(C)c(S(=O)(=O)NCCc2ccccc2)c1C(=O)N1CCCCC1,-,-,.,.,
COc1ccc(NC(=O)NCc2cccnc2)c(OC)c1,.,-,.,.,
O=C(NNC(=S)Nc1ccc(F)cc1)C1[C@H]2CCCC[C@@H]12 (some centres undefined),-,-,.,.,
Cc1ccc(-n2nnc3c(=O)n(CC(N)=O)cnc32)cc1,-,-,.,.,
COc1ccnc2c1c(=O)n(Cc1ccccc1Cl)c(=O)n2C,.,-,.,.,
O=C(N/N=C1/CCSC1)c1cc(Br)ccc1O,-,-,.,.,
CCCCC#Cc1ccccc1CC(=O)Nc1ccccc1,7.1,-,-,-,CHO-K1 ctr=99;KCNQ1 pot spec=-;KCNQ2 pot conf=9.6;Kir21 spec=-;KCNQ2 W236L MoA=-
Cc1ccc(CNc2nc3ccccc3n2C)cc1,.,-,36%,-,
